Consider 39 compounds from PubChem BioAssay (NCI).

About 83,000 compounds went through this panel and 20% of them were active in at least one assay; those are over-represented in the sample as a whole.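 The endpoint reported here, percent growth, reads 100 for growth as untreated, 0 for no net growth and -100 for all cells dead.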 Active and inactive are the calls of the source. Rule for the calls: active = growth percent below 10; inactive = the rest.

In one test the test system is CAKI-1 renal. The test can be described thus: NCI-60 one-dose screen, 48 h (100 = growth as untreated, 0 = no growth, -100 = all killed). Conditions: 10 µM.
In the case of `Cc1ccc(NC(=O)NC2CCCCC2)cc1`, the growth was 104% (inactive).
The same measure, in the same setting: to `Clc1ccc(Nc2ccnc(NCCNc3ccnc4cc(Cl)ccc34)n2)cc1` belongs -7.16% (active); to `COc1cc(Nc2ccnc(NCCCNc3ccnc4cc(Cl)ccc34)n2)cc(OC)c1`, -3.88% (active); to `c1ccc2c(-c3nc(N4CCOCC4)c4c5c(sc4n3)CCCCCC5)cccc2c1`, 99.2% (inactive).
Turning to `COc1ccc(S(=O)(=O)Nc2c(/C=C\c3cc(OC)c(OC)c(OC)c3)ccc(OC)c2O)cc1`, the growth is 32.9% (inactive).
The same measure, in the same setting: to `COc1ccc2nc3cc(Cl)ccc3c(NCCNCC(C)O)c2c1` (stereo not drawn) belongs 47.6% (inactive); to `COc1ccc(-c2cc(/C=C3\C(=O)Nc4ccc(Cl)cc43)[nH]n2)cc1OC`, 81.3% (inactive).
On the same count and under the same terms, then `Cc1nc2c(c(=O)[nH]1)OCN(Cc1ccccc1)C2`, with 103% (inactive); and `COc1cc(NC(=O)c2sc3nc4c(cc3c2N)C(O)CCC4)cc(OC)c1` (stereo not drawn), with 90.4% (inactive).
Still for that read-out and setting: then `CC/C(=C(/c1ccc(OCCN(C)C)cc1)c1ccc(OC(=O)CCCCC(=O)c2c(C)[nH]c(/C=C3\N=C(c4ccc[nH]4)C=C3OC)c2C)cc1)c1ccccc1`, with 47.6% (inactive); and `c1ccc(CP(Cc2ccccc2)c2ccccc2)cc1`, with 92.3% (inactive); and `COc1cc(-c2cc(/C=C/C(=O)c3ccc(N)cc3)[nH]n2)cc(OC)c1OC`, with 9.46% (active).
`CC(C)(Cl)CCC1=C(Cl)C(=O)c2ccccc2C1=O`: the growth is 96% (inactive).
Still for that read-out and setting: to `COc1ccc(-c2nn(-c3cccc(NC(=O)Nc4ccccc4)c3)cc2-c2ccncc2)cc1Cl` belongs -7.47% (active); to `O=C(c1cccs1)c1ccccc1Cc1ccccc1`, 89.6% (inactive).
Same read-out and setting: then `FC(F)(F)c1ccc(-c2cnc(Cl)nc2N2CCC3(CC2)OCCO3)cc1`, with 86.5% (inactive); and `COc1ccc(-c2nsc3c2NC(=O)CC3c2ccc(F)cc2)cc1` (stereo not drawn), with 24.3% (inactive); and `Nc1ccc2c(c1)C1(CCC2)NC(=O)NC1=O` (stereo not drawn), with 95.7% (inactive).
In the case of `O=C(Nc1cccc(-n2cc(-c3ccncc3)c(-c3cc(O)cc(Cl)c3)n2)c1)c1ccc(N2CCOCC2)c(C(F)(F)F)c1`, the growth was 14.8% (inactive).
As for `COc1cc2cc3c(nc2cc1OC)CCN3Cc1ccc(NC(=O)Nc2cc(C(F)(F)F)cc(C(F)(F)F)c2)cc1`, the growth was 69.4% (inactive).
Regarding `COc1ccc(-c2nn(-c3cccc(NC(=O)c4cccc(C(F)(F)F)c4)c3)cc2-c2ccncc2)cc1Cl`, the growth is 11.3% (inactive).
Regarding `COc1ccc(-c2nc3sccn3c2-c2nc3c([nH]2)C(=O)c2ccccc2C3=O)cc1`, the growth was 84.7% (inactive).
For `O=C1/C(=C\c2ccccc2)CN(C(=O)c2ccccc2)C/C1=C\c1ccccc1`, the growth is 33.3% (inactive).
Consider `CCOC(=O)C1(CC(C)C)CCOC1=O` (stereo not drawn), for which the growth is 92.4% (inactive).
Regarding `CCOC(=O)N1C/C(=C/c2ccc(Cl)cc2)C(=O)/C(=C/c2ccc(Cl)cc2)C1`, the growth was 65.5% (inactive).
The same measure, in the same setting: to `CCN1CCCC1CNC(=O)c1ncc(-c2ccc(C(F)(F)F)cc2)c(NC2CCCCCC2)n1` (stereo not drawn) belongs 83% (inactive); to `CCOC(=O)N/N=C\C(C)=N\NC(=O)OCC`, 90.1% (inactive); to `Cc1cc2c(C)c3cc(C)c(N)cc3nc2cc1N`, 14.8% (inactive).
In the case of `COc1ccc(-c2cc(/C=C/C(=O)c3cc(OC)c(OC)c(OC)c3)[nH]n2)cc1OC`, the growth was 4.66% (active).
Still for that read-out and setting: then `CC(=O)N1N=C(c2ccc(Cl)cc2)CC1c1sc(Cl)nc1Cl` (stereo not drawn), with 75.9% (inactive); and `O=C1/C(=C/c2ccc([N+](=O)[O-])s2)Oc2ccccc21`, with -26.8% (active); and `CN(C)Cc1cn(-c2ncc(-c3ccc(C(F)(F)F)cc3)c(NC3CCCCCC3)n2)nn1`, with 84.7% (inactive).
Turning to `CSCCCNC(=O)c1ccc2c(c1)/C(=C/c1[nH]c(C)cc1C)C(=O)N2`, the growth was 9.54% (active).
Still for that read-out and setting: then `Fc1cc(C(F)(F)F)ccc1-c1cncnc1NC1CCCCCC1`, with 85.5% (inactive); and `CCOC(=O)N1C/C(=C/c2ccc(OC)cc2)C(=O)/C(=C/c2ccc(OC)cc2)C1`, with 41.9% (inactive); and `COc1ccc2c(c1)N(CCO)C1=C(C(=O)OC1)C2c1cc(OC)c(OC)c(OC)c1` (stereo not drawn), with 6.97% (active).
Still for that read-out and setting: to `Cc1cccc(C)c1NC(=O)c1sc2nc3c(cc2c1N)C(=O)CCC3` belongs 52% (inactive); to `COc1ccc2c(c1OC)O/C(=C\c1ncc([N+](=O)[O-])n1C)C2=O`, -27.5% (active).
Same read-out and setting: then `COc1ccc(Oc2nc(NC3CCCC3)nc(Sc3ccc(OC)cc3)n2)cc1`, with 49.3% (inactive).

The next test concerns A498 renal. The description is as above. To be noted: 10 µM.
On to `Cc1ccc(NC(=O)NC2CCCCC2)cc1`, for which the growth was 98.2% (inactive).
Still for that read-out and setting: then `Clc1ccc(Nc2ccnc(NCCNc3ccnc4cc(Cl)ccc34)n2)cc1`, with 17.9% (inactive).
As for `COc1cc(Nc2ccnc(NCCCNc3ccnc4cc(Cl)ccc34)n2)cc(OC)c1`, the growth was 14.9% (inactive).
On the same count and under the same terms, to `c1ccc2c(-c3nc(N4CCOCC4)c4c5c(sc4n3)CCCCCC5)cccc2c1` belongs 102% (inactive); to `COc1ccc(S(=O)(=O)Nc2c(/C=C\c3cc(OC)c(OC)c(OC)c3)ccc(OC)c2O)cc1`, -19.9% (active).
On the same count and under the same terms, to `COc1ccc2nc3cc(Cl)ccc3c(NCCNCC(C)O)c2c1` (stereo not drawn) belongs 37% (inactive); to `COc1ccc(-c2cc(/C=C3\C(=O)Nc4ccc(Cl)cc43)[nH]n2)cc1OC`, 76% (inactive); to `Cc1nc2c(c(=O)[nH]1)OCN(Cc1ccccc1)C2`, 75.5% (inactive).
The same measure, in the same setting: then `COc1cc(NC(=O)c2sc3nc4c(cc3c2N)C(O)CCC4)cc(OC)c1` (stereo not drawn), with 55.2% (inactive); and `CC/C(=C(/c1ccc(OCCN(C)C)cc1)c1ccc(OC(=O)CCCCC(=O)c2c(C)[nH]c(/C=C3\N=C(c4ccc[nH]4)C=C3OC)c2C)cc1)c1ccccc1`, with 75.7% (inactive).
`c1ccc(CP(Cc2ccccc2)c2ccccc2)cc1`: the growth is 103% (inactive).
The same measure, in the same setting: to `COc1cc(-c2cc(/C=C/C(=O)c3ccc(N)cc3)[nH]n2)cc(OC)c1OC` belongs -8.28% (active); to `CC(C)(Cl)CCC1=C(Cl)C(=O)c2ccccc2C1=O`, 27.4% (inactive).
Same read-out and setting: to `COc1ccc(-c2nn(-c3cccc(NC(=O)Nc4ccccc4)c3)cc2-c2ccncc2)cc1Cl` belongs 32.2% (inactive).
For the compound `O=C(c1cccs1)c1ccccc1Cc1ccccc1`, the growth was 58.4% (inactive).
On the same count and under the same terms, to `FC(F)(F)c1ccc(-c2cnc(Cl)nc2N2CCC3(CC2)OCCO3)cc1` belongs 75.8% (inactive).
Same read-out and setting: to `COc1ccc(-c2nsc3c2NC(=O)CC3c2ccc(F)cc2)cc1` (stereo not drawn) belongs 53.8% (inactive).
Same read-out and setting: to `Nc1ccc2c(c1)C1(CCC2)NC(=O)NC1=O` (stereo not drawn) belongs 101% (inactive); to `O=C(Nc1cccc(-n2cc(-c3ccncc3)c(-c3cc(O)cc(Cl)c3)n2)c1)c1ccc(N2CCOCC2)c(C(F)(F)F)c1`, 72.7% (inactive); to `COc1cc2cc3c(nc2cc1OC)CCN3Cc1ccc(NC(=O)Nc2cc(C(F)(F)F)cc(C(F)(F)F)c2)cc1`, 58.4% (inactive).
Turning to `COc1ccc(-c2nn(-c3cccc(NC(=O)c4cccc(C(F)(F)F)c4)c3)cc2-c2ccncc2)cc1Cl`, the growth is -11.9% (active).
On the same count and under the same terms, to `COc1ccc(-c2nc3sccn3c2-c2nc3c([nH]2)C(=O)c2ccccc2C3=O)cc1` belongs 49.7% (inactive); to `O=C1/C(=C\c2ccccc2)CN(C(=O)c2ccccc2)C/C1=C\c1ccccc1`, 45.1% (inactive).
Same read-out and setting: then `CCOC(=O)C1(CC(C)C)CCOC1=O` (stereo not drawn), with 107% (inactive); and `CCOC(=O)N1C/C(=C/c2ccc(Cl)cc2)C(=O)/C(=C/c2ccc(Cl)cc2)C1`, with 79.7% (inactive).
Same read-out and setting: then `CCN1CCCC1CNC(=O)c1ncc(-c2ccc(C(F)(F)F)cc2)c(NC2CCCCCC2)n1` (stereo not drawn), with 58.3% (inactive); and `CCOC(=O)N/N=C\C(C)=N\NC(=O)OCC`, with 103% (inactive); and `Cc1cc2c(C)c3cc(C)c(N)cc3nc2cc1N`, with -5.82% (active).
Take `COc1ccc(-c2cc(/C=C/C(=O)c3cc(OC)c(OC)c(OC)c3)[nH]n2)cc1OC`: the growth was -2.03% (active).
On the same count and under the same terms, to `CC(=O)N1N=C(c2ccc(Cl)cc2)CC1c1sc(Cl)nc1Cl` (stereo not drawn) belongs 9.27% (active).
Same read-out and setting: to `O=C1/C(=C/c2ccc([N+](=O)[O-])s2)Oc2ccccc21` belongs 97.9% (inactive); to `CN(C)Cc1cn(-c2ncc(-c3ccc(C(F)(F)F)cc3)c(NC3CCCCCC3)n2)nn1`, 76.9% (inactive); to `CSCCCNC(=O)c1ccc2c(c1)/C(=C/c1[nH]c(C)cc1C)C(=O)N2`, -25.9% (active).
Still for that read-out and setting: then `Fc1cc(C(F)(F)F)ccc1-c1cncnc1NC1CCCCCC1`, with 49.6% (inactive); and `CCOC(=O)N1C/C(=C/c2ccc(OC)cc2)C(=O)/C(=C/c2ccc(OC)cc2)C1`, with -0.589% (active).
`COc1ccc2c(c1)N(CCO)C1=C(C(=O)OC1)C2c1cc(OC)c(OC)c(OC)c1` (stereo not drawn): the growth is -12.2% (active).
Same read-out and setting: then `Cc1cccc(C)c1NC(=O)c1sc2nc3c(cc2c1N)C(=O)CCC3`, with -8.11% (active); and `COc1ccc2c(c1OC)O/C(=C\c1ncc([N+](=O)[O-])n1C)C2=O`, with 68.8% (inactive); and `COc1ccc(Oc2nc(NC3CCCC3)nc(Sc3ccc(OC)cc3)n2)cc1`, with 65.5% (inactive).
